Measured values taken from PubChem BioAssay (EPA / NIEHS).
Several values for one entry are separate records, joined by “and”; a condition that tells them apart may be missing. Equal entries are not always repeated. Results filed as inconclusive are left out. More than one record can exist for a structure, and the calls need not agree. Activity calls are given as the source filed them. Rule for the calls, unless noted: active = hit-call score of the fitted dose curve at least 0.9, where 1 is the maximum; inactive = score below 0.9.

How the values were obtained:
[1] = ATG_NFI_CIS: Attagene CIS-FACTORIAL HepG2 Assay for human Nuclear Factor I (NFI) (AID 2282989); details: HepG2 cis-regulatory reporter, NFI response element transcription; actives raise or lower the signal
How it was run: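 After transient transfection of HepG2 with cis-promoter reporter constructs and 24 h dosing, RNA is reverse-transcribed, amplified, 6-FAM end-labelled and HpaI-digested before capillary analysis. Bidirectional curve fitting against DMSO.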

[2] = target: Myc proto-oncogene protein (Homo sapiens) (UniProt P01106); experiment: ATG_Myc_CIS: Attagene CIS-FACTORIAL HepG2 Assay for human Myelocytomatosis (Myc) Proto-Oncogene Transcription Factor (AID 2282990); details: HepG2, Attagene cis-reporter transcription factor activity; actives raise or lower the signal
How it was run: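 Cells of the HepG2 human liver line bear multiple cis-driven reporter transcription units. Reporter mRNA after 24 h exposure is reverse-transcribed, amplified, labelled and resolved by capillary electrophoresis, with gain- or loss-of-signal fitting relative to DMSO.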

[3] = ATG_NF_kB_CIS: Attagene CIS-FACTORIAL HepG2 Assay for human Nuclear Factor Kappa B (NF-kB) (AID 2282991); details: HepG2 Attagene cis-factorial NF-kB reporter mRNA; actives raise or lower the signal
How it was run: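 Transient MRTU transfection of human HepG2 liver cells → 24 h chemical exposure → total RNA, oligo(dT) RT → PCR, 6-FAM primer extension, HpaI digest 2 h 37 C → CE fragment analysis. Bidirectional fitting, DMSO negative control.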

[4] = ATG_NRF2_ARE_CIS: Attagene CIS-FACTORIAL HepG2 Assay for human Nuclear Factor Erythroid 2 Related Factor 2 (NFR2) response to Antioxidant Response Elements (ARE) (AID 2282992); details: HepG2 Attagene ARE/NRF2 reporter, transcription factor activity; actives raise or lower the signal
How it was run: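 Transient MRTU transfection of HepG2; 24 h compound exposure; TriZol RNA, RT with oligo(dT), PCR, 6-FAM primer extension, HpaI cut, CE. Bidirectional fit vs DMSO.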

[5] = ATG_Oct_MLP_CIS: Attagene CIS-FACTORIAL HepG2 Assay for human Octamer-Binding Transcription Factor (Oct) (AID 2282993); details: HepG2 Attagene cis-factorial Oct reporter, mRNA; actives raise or lower the signal
How it was run: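 Cells of the HepG2 line express promoter-controlled reporter sequences whose mRNA levels, after 24 h treatment, are measured by RT-PCR and capillary electrophoresis. Increases and decreases are scored relative to DMSO.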

[6] = target: Cellular tumor antigen p53 (Homo sapiens) (UniProt P04637); experiment: ATG_p53_CIS: Attagene CIS-FACTORIAL HepG2 Assay for human p53 Transcription Factor (AID 2282994); details: HepG2 p53 cis-element reporter, Attagene mRNA; actives raise or lower the signal
How it was run: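 HepG2, transient MRTU transfection (cis promoter elements, endogenous TFs); 24 h dosing; RNA isolation, RT-PCR, 6-FAM primer extension, HpaI digest, CE fluorescence; bidirectional fit vs DMSO.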

[7] = BSK_3C_TissueFactor: BioMAP Diversity Plus: 3C Assay for Tissue Factor Biomarker Activity (AID 2282997); details: BioMAP 3C HUVEC, tissue factor biomarker readout; actives raise or lower the signal
How it was run: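 ELISA read-out of Tissue Factor levels on human umbilical vein endothelium collected 24 h after chemical dosing. Gain or loss of signal was fitted relative to DMSO.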

[8] = BSK_3C_uPAR: BioMAP Diversity Plus: 3C Assay for Urokinase-type plasminogen activator receptor (uPAR) Biomarker Activity (AID 2282998); details: BioMAP 3C HUVEC, uPAR biomarker ELISA; actives raise or lower the signal
How it was run: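 Endothelial primary cells of human umbilical vein origin received test chemical; 24 h later uPAR was assayed by ELISA. Fitting was bidirectional, DMSO as negative control.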

[9] = BSK_3C_VCAM1: BioMAP Diversity Plus: 3C Assay for Vascular cell adhesion molecule 1 (VCAM1) Biomarker Activity (AID 2282999); details: BioMAP 3C HUVEC, VCAM1 ELISA, cytokine-stimulated; actives raise or lower the signal
How it was run: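 Endothelial cells from human umbilical vein are treated with test chemical. At 24 h, VCAM-1 is measured by ELISA, and responses in either direction are fitted relative to DMSO.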

[10] = BSK_4H_Eotaxin3: BioMAP Diversity Plus: 4H Assay for Eotaxin 3 Biomarker Activity (AID 2283000); details: primary human endothelial cells (HUVEC); actives raise or lower the signal
How it was run: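 Chemicals were added to human umbilical vein endothelium cultures, and Eotaxin-3 was quantified by ELISA at 24 h. Values were derived by bidirectional fitting with DMSO serving as negative control and activity baseline.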

[11] = target: human Peroxisome Proliferator-activated Receptor alpha (PPARa), PPARA (gene 5465) (UniProt Q07869); experiment: ATG_PPARa_TRANS: Attagene TRANS-FACTORIAL HepG2 Assay for human Peroxisome Proliferator-activated Receptor alpha (PPARa) (AID 2283001; active = hit-call score of the fitted dose curve at least 0.9, where 1 is the maximum)
How it was run: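 Reporter transcripts from GAL4-UAS units in transfected HepG2 were quantified 24 h after dosing. Detection used reverse transcription, PCR, fluorescent primer extension and capillary electrophoresis, with DMSO as baseline.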

[12] = target: human Peroxisome Proliferator-activated Receptor delta (PPARd), PPARD (gene 5467) (UniProt Q03181); experiment: ATG_PPARd_TRANS: Attagene TRANS-FACTORIAL HepG2 Assay for human Peroxisome Proliferator-activated Receptor delta (PPARd) (AID 2283002; active = hit-call score of the fitted dose curve at least 0.9, where 1 is the maximum)
How it was run: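 Cell-based TRANS reporter: HepG2, transient MRTU transfection, 24 h exposure. Readout = reporter mRNA (RT-PCR/CE, 6-FAM). Gain-of-signal fit vs DMSO control.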

[13] = read-out: Intercellular Adhesion Molecule 1 (ICAM1), ICAM1 (gene 3383); experiment: BSK_3C_ICAM1: BioMAP Diversity Plus: 3C Assay for Intercellular Adhesion Molecule 1 (ICAM1) Biomarker Activity (AID 2283003); details: primary human endothelial cells (HUVEC); actives raise or lower the signal
How it was run: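 Primary human umbilical vein endothelial cells in the BioMAP 3C system were exposed to chemicals for 24 h, then ICAM-1 was quantified by ELISA. Activity was fitted bidirectionally against the DMSO negative control baseline.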

[14] = BSK_3C_Proliferation: Cell Proliferation Assessment in the BioMAP Diversity Plus: 3C Assay (AID 2283006); details: primary human endothelial cells (HUVEC);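 for AC50: potency may reflect either rise or fall in cell number versus DMSO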
How it was run: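 Human umbilical vein endothelial cells were grown sub-confluent and exposed to chemical for 48 h, then fixed with 10% TCA and stained with 0.1% sulforhodamine B; absorbance at 560 nm gave relative cell number, fitted bidirectionally against DMSO baseline.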

[15] = target: Peroxisome proliferator-activated receptor gamma (Homo sapiens) (UniProt P37231); experiment: ATG_PPARg_TRANS: Attagene TRANS-FACTORIAL HepG2 Assay for human Peroxisome Proliferator-activated Receptor-gamma (PPARg) (AID 2283007; active = hit-call score of the fitted dose curve at least 0.9, where 1 is the maximum)
How it was run: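 Transient transfection of HepG2 with GAL4-UAS-driven reporter units; chemical dosing 24 h; total RNA → oligo(dT) RT → PCR with reporter primers → 6-FAM primer extension → HpaI digest 2 h 37 C → capillary electrophoresis. Positive direction vs DMSO.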

[16] = target: Nuclear receptor subfamily 1 group I member 2 (Homo sapiens) (UniProt O75469); experiment: ATG_PXR_TRANS: Attagene TRANS-FACTORIAL HepG2 Assay for human Pregnane X Receptor (PXR) (AID 2283008; active = hit-call score of the fitted dose curve at least 0.9, where 1 is the maximum)
How it was run: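 Read-out is fluorescence of labelled reporter cDNA fragments separated by capillary electrophoresis after RT-PCR and HpaI digestion. Source: HepG2 cells carrying PXR-GAL4/UAS reporter constructs, treated 24 h; activity fitted upward relative to DMSO.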

[17] = target: human Retinoic Acid Receptor gamma (RARg), RARG (gene 5916) (UniProt P13631); experiment: ATG_RARg_TRANS: Attagene TRANS-FACTORIAL HepG2 Assay for human Retinoic Acid Receptor gamma (RARg) (AID 2283009; active = hit-call score of the fitted dose curve at least 0.9, where 1 is the maximum)
How it was run: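 HepG2 cells transiently transfected with multiplexed reporter units expressing chimeric RARg-GAL4 and GAL4-UAS-driven reporters; 24 h compound exposure. Reporter mRNA quantified by RT-PCR with fluorescent labelling and capillary electrophoresis; gain-of-signal fitted relative to DMSO baseline.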

[18] = target: human Retinoic Acid Receptor beta (RARb), RARB (gene 5915) (UniProt P10826); experiment: ATG_RARb_TRANS: Attagene TRANS-FACTORIAL HepG2 Assay for human Retinoic Acid Receptor beta (AID 2283004; active = hit-call score of the fitted dose curve at least 0.9, where 1 is the maximum)
How it was run: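 Transient transfection of HepG2 with multiple reporter units → chemical dosing, 24 h → total RNA isolation → RT with oligo(dT) → reporter-specific PCR, 6-FAM primer extension, HpaI digest → capillary electrophoresis. Positive direction vs DMSO control.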

[19] = target: Retinoic acid receptor alpha (Homo sapiens) (UniProt P10276); experiment: ATG_RARa_TRANS: Attagene TRANS-FACTORIAL HepG2 Assay for human Retinoic Acid Receptor alpha (RARa) (AID 2283005; active = hit-call score of the fitted dose curve at least 0.9, where 1 is the maximum)
How it was run: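 Reporter transcripts, measured by RT-PCR with fluorescent labeling and capillary electrophoresis after 24 h dosing, reflect activity of an exogenous human RARa–GAL4 fusion in transiently transfected HepG2. Fitted for increase relative to DMSO.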

Measured: AC50

Peroxisome proliferator-activated receptor gamma (Homo sapiens), sequence (P37231 whole entry, looked up, the tested form may be a part): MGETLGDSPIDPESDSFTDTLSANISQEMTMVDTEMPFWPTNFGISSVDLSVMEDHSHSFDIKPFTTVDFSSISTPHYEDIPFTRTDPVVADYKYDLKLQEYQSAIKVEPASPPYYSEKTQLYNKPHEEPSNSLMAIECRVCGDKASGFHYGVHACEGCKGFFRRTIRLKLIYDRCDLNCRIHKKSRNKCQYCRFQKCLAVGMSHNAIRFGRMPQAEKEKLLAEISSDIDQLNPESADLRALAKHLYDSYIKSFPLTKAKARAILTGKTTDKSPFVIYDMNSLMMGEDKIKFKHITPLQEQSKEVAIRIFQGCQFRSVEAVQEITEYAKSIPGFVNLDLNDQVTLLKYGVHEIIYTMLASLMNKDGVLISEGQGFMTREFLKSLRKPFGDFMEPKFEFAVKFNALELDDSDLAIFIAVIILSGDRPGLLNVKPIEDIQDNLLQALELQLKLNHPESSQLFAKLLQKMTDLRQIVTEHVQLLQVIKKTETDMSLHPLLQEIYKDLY
Nuclear receptor subfamily 1 group I member 2 (Homo sapiens), sequence (O75469 whole entry, looked up, the tested form may be a part): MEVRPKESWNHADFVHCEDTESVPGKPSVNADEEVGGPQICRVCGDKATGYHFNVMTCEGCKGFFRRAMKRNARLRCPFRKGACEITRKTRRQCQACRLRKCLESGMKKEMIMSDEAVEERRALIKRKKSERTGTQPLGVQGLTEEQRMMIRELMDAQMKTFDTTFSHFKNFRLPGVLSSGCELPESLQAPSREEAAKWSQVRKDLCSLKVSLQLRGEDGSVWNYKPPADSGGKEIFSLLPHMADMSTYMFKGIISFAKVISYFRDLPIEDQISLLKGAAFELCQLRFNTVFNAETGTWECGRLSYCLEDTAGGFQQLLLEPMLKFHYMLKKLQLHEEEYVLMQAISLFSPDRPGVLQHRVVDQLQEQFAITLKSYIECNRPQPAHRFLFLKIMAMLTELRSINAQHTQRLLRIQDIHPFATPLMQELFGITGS
Myc proto-oncogene protein (Homo sapiens), sequence (P01106 whole entry, looked up): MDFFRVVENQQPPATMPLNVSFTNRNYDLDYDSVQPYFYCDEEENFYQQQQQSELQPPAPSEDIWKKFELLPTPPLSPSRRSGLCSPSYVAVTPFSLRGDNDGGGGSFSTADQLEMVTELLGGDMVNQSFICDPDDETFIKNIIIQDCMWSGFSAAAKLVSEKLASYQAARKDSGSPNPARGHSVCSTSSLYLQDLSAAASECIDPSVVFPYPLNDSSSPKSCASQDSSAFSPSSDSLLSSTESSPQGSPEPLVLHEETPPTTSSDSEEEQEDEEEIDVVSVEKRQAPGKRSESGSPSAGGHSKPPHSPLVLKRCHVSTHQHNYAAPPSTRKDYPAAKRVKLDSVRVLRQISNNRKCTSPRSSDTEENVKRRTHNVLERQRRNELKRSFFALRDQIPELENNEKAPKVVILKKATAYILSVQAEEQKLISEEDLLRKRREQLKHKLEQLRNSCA
human Peroxisome Proliferator-activated Receptor alpha (PPARa), PPARA (gene 5465), sequence (Q07869 whole entry, looked up, the tested form may be a part): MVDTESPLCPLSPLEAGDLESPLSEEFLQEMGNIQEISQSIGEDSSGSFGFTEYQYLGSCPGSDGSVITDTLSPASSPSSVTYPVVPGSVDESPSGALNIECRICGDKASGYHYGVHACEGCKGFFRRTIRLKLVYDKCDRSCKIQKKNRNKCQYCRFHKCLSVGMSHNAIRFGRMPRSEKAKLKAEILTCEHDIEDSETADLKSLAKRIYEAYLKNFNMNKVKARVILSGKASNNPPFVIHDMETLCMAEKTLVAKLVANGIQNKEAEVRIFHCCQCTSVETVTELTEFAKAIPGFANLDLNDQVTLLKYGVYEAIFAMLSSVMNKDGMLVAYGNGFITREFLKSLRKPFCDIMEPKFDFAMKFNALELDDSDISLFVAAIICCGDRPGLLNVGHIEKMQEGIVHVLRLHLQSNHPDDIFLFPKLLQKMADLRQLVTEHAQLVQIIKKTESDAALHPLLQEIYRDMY
Cellular tumor antigen p53 (Homo sapiens), sequence (P04637 whole entry, looked up): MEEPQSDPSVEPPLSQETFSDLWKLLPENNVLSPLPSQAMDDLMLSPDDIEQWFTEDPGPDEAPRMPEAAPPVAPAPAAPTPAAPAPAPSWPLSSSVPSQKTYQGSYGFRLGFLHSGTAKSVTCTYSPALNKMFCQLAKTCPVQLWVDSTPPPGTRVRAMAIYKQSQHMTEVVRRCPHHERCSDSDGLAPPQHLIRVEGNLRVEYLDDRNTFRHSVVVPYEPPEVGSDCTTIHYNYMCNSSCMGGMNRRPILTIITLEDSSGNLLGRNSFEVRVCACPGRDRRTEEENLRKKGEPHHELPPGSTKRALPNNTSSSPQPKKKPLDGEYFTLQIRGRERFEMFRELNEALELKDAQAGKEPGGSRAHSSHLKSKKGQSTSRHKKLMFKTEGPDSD
human Retinoic Acid Receptor beta (RARb), RARB (gene 5915), sequence (P10826 whole entry, looked up): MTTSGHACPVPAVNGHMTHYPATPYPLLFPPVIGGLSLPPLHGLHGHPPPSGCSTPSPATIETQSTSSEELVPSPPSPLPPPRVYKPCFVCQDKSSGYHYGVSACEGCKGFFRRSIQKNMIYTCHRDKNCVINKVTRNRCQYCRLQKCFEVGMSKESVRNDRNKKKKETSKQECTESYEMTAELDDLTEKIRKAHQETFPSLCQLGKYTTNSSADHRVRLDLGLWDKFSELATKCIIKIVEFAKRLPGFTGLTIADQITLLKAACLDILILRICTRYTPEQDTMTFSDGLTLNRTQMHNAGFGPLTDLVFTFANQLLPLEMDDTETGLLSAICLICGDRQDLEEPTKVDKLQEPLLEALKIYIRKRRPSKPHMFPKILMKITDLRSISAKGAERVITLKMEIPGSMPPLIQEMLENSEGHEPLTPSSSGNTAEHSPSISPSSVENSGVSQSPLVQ
Retinoic acid receptor alpha (Homo sapiens), sequence (P10276 whole entry, looked up, the tested form may be a part): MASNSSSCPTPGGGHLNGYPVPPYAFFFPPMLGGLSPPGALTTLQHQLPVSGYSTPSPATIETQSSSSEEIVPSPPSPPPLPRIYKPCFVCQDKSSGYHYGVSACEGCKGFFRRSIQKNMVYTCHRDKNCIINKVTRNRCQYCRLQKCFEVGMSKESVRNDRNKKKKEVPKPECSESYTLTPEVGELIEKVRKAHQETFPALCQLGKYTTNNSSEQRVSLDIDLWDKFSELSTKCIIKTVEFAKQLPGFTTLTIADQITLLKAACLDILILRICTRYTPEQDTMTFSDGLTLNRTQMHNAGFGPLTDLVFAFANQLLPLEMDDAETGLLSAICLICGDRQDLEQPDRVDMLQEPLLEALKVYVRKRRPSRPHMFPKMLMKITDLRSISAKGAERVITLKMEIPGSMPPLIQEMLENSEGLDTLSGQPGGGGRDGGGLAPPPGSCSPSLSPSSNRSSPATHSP
human Peroxisome Proliferator-activated Receptor delta (PPARd), PPARD (gene 5467), sequence (Q03181 whole entry, looked up): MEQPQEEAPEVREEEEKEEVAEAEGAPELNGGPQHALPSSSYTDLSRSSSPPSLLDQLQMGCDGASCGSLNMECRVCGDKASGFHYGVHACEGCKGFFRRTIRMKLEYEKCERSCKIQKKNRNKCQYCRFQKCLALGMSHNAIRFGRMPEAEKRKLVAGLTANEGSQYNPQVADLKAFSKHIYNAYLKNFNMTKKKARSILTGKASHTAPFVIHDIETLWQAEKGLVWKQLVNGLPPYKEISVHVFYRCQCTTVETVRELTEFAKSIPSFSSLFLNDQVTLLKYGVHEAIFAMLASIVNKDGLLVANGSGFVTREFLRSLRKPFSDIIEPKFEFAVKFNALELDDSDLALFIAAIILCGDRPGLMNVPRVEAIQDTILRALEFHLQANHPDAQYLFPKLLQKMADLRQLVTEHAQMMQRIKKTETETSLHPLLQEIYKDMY
human Retinoic Acid Receptor gamma (RARg), RARG (gene 5916), sequence (P13631 whole entry, looked up, the tested form may be a part): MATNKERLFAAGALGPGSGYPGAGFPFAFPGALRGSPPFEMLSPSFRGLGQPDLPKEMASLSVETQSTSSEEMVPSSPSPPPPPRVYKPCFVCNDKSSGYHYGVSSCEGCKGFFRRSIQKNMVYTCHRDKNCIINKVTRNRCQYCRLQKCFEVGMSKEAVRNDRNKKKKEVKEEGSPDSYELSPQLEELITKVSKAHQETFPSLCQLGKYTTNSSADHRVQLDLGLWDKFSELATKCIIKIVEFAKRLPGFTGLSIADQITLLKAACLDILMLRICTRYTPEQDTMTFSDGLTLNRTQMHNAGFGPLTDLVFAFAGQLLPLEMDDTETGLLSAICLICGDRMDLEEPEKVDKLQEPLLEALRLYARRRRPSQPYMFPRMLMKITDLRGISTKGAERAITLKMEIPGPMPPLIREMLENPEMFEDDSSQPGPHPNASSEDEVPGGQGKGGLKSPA

CCCCCCCOC(=O)c1ccccc1C(=O)OCCCCCCC
active: [15] 10.8 µM | [16] 6.29 µM
not listed: [18] | [19]
inactive: all other assays above

FC(F)(I)C(F)(F)C(F)(F)C(F)(F)I
inactive: [2] | [3] | [6] | [11] | [18] | [16]
active: [4] 33.4 µM | [7] 44.1 µM and 42 µM and 56.5 µM | [8] 51.2 µM and 53.9 µM and 47.1 µM | [9] 49.9 µM and 48.3 µM and 57.1 µM | [10] 52.2 µM and 47.2 µM and 45.6 µM | [13] 39.6 µM and 45.6 µM and 52.7 µM | [14] 49.8 µM and 52.8 µM and 49.4 µM | [15] 48.6 µM

O=C(O)C(F)(F)C(F)(F)C(F)(F)F
not listed: [6] | [17] | [18] | [19]
inactive: all other assays above

FC1CC(F)(F)C(F)(F)C1(F)F (stereo not given)
not listed: [5] | [12] | [16] | [17]
inactive: all other assays above

OCC(F)(F)C(F)(F)C(F)(F)C(F)(F)C(F)(F)C(F)(F)F
inactive: [1] | [2] | [3] | [7] | [8] | [9] | [10] | [11] | [13] | [19] | [16]
active: [4] 225 µM | [13] 46.4 µM | [14] 52.3 µM and 30 µM
